Screens: PubChem, National Center for Advancing Translational Sciences (NCATS)
FMDV inh = antivirals against foot and mouth disease virus | FMDV antiviral cell-based qHTS | Potency, µM (highest dose often 57.9 µM), for inactives: top-dose activity change, negative = inhibition, hits mostly inhibitors | hit rate 1.2% among 410,000 | AID 1159524; calls by dose curve; tested in HEK293T cells; note: read-out not given here; potency is the fitted concentration of half-maximal effect; nearly all actives have a fitted effect of over 45% in size
Vaccinia mCherry = vaccinia inhibition (mCherry reporter); Vaccinia virus mCherry reporter infection, fluorescence; Potency, µM (top dose mostly 36.5 µM), without a hit: at the highest dose activity change, negative = inhibition, most hits filed as inhibitors; hit rate 0.63% among 310,000; calls by dose curve; tested in A549 cells; note: potency is the fitted concentration of half-maximal effect; nearly all actives have a fitted effect of over 35% in size
VACV Venus inh = inhibitors of vaccinia virus (Venus reporter); Potency, µM (series often up to 36.5 µM), for inactives: top-dose activity change, negative = inhibition, usual class: inhibitors; hit rate 0.46% among 330,000; Vaccinia virus Venus reporter expression, fluorescence; AID 720580; calls by dose curve; tested in A549 cells; note: potency is the fitted concentration of half-maximal effect; nearly all actives have a fitted effect of over 30% in size
MARV entry inh = Marburg virus entry inhibition | Marburg virus pseudotyped entry inhibition, cell reporter | Potency, µM (top dose mostly 37.8 µM), without a hit: at the top dose activity change, negative = inhibition, actives largely listed as inhibitors | hit rate 1.8% among 300,000 | AID 540276; calls by dose curve; tested in HEK293 cells; note: potency is the fitted concentration of half-maximal effect
HCMV inh = inhibitors of human cytomegalovirus; activity change, negative = inhibition, % at 57.5 µM; hit rate 4.5% among 410,000; AID 1259415; HFF cells, HCMV-luciferase reporter, 72 h; active compounds read low; in the data active = activity change below about -60%; inconclusive = no clear call, values can overlap the other calls; inactive = above about -39%
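Two compound doses tested in HFFs infected with HCMV-luciferase, MOI 1 PFU/cell, 72 h at 37C. Lysate luminescence read with OneGlo; data normalized against buffer-only and 10uM Salinomycin inhibitor controls.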
Lassa entry inh = Lassa virus entry inhibition; Lassa virus pseudotype entry inhibition, cell reporter; Potency, µM (top dose mostly 37.9 µM), without a hit: at the top dose activity change, negative = inhibition, actives largely listed as inhibitors; hit rate 1.2% among 300,000; calls by dose curve; tested in HEK293 cells; note: potency is the fitted concentration of half-maximal effect; nearly all actives have a fitted effect of over 50% in size
Active calls of the source: *; i = inactive; ? = inconclusive; · = not tested or not shown; [ ] = another dose, or the depositor's remark. An excerpt weighted towards active compounds, which were near 6.5% of everything screened. % is set by controls: 0 for no effect and ±100 for the full control effect.

SMILES | FMDV inh | Vaccinia mCherry | VACV Venus inh | MARV entry inh | HCMV inh | Lassa entry inh
COc1ccc(OC)c(C2NC(=S)NC(C)=C2C(=O)Nc2ccccn2)c1 (stereo unspecified) | -10.1% | -7.3% | 0.0% | 29.7%[46.1 µM] | -99.4* | 8.8%
CCC(C)Sc1cc(-c2nc3ccc(C)cn3c2NCc2ccccc2)ccc1OC (stereo unspecified) | 15.8µM* | 10µM* | ? | · | -76.7* | ·
CCOC(=S)SCC(=O)Nc1nc(-c2ccc(Br)cc2)cs1 | ? | ? | ? | ? | -99.5* | 8.91µM*
CN(C)CC(=O)N1CC(=O)N2[C@H](CO)[C@@H](c3ccc(Br)cc3)[C@H]2C1 | · | · | · | · | -8.5 | ·
Cc1cccc(CN2C(=O)[C@H]3Cc4c([nH]c5ccccc45)C(C)(C)N3C2=O)c1 | 35.5µM* | · | · | · | 37.1 | ·
COc1ccc(OC)c(NC(=O)c2cccc(N3C(=O)C4C5C=CC(C6CC56)C4C3=O)c2)c1 (stereo unspecified) | 25.1µM* | · | · | · | ? | ·
CC(C)(C)C(=O)Cn1ncc(Br)c(Br)c1=O | ? | · | · | · | -101.0* | ·
COc1ccc(OC)c(NC(=O)c2nnn(CC(=O)Nc3ccc(C(C)C)cc3)c2N)c1 | -13.0% | -17.1%[7.34 µM] | -11.3%[7.34 µM] | · | -62.7* | ?
COc1cc2c(c(OC)c1OC)C(c1ccccc1)(c1ccccc1)CC2NC(=O)C(F)(F)F (stereo unspecified) | · | · | · | -9.6%[14.2 µM] | · | ·
CC(=O)C1CCC2C3CCC4=CC(=O)CC[C@@]4(C)C3CC[C@]12C (stereo partly specified) | 22.4µM* | -10.0% | -8.7% | · | · | ·
O=C(Nc1ccccc1)C1=C[C@H](C2CCCCC2)C[C@H](OCCCCO)O1 | 42.3% | -22.6% | -24.8% | · | -75.9* | ·
CCOC(=O)c1sc(NC(=O)Nc2ccccc2F)nc1C | ? | -21.1% | -17.7% | 2.24µM* | ? | ?
COc1ccc(Cl)cc1S(=O)(=O)NCc1ccc2c(c1)CCN2C(=O)c1cccc(C)c1 | 19.1% | -13.8%[7.34 µM] | -8.0%[7.34 µM] | · | -86.8* | ?
O=C(NC1CCCCCCC1O)c1ccccc1 (stereo unspecified) | 19.1% | i | -13.1% | ? | -9.6 | 6.7%
COc1c(-c2coc3cc4c(cc3c2=O)CC(O)C(C)(C)O4)ccc2c1C=CC(C)(C)O2 (stereo unspecified) | 2.24µM* | 11.2µM* | 11.2µM* | · | · | ·
O=C(Cc1cc(=O)[nH][nH]1)N/N=C/c1ccccc1Cl | -16.3% | i | -12.2% | ? | 10.1 | 7.4%
CCOC(=S)SCC(=O)Nc1nccs1 | 22.4µM* | -3.2% | -14.2% | ? | 3.2 | -12.5%
Cc1ccc(C(C)(C)C)c(SCC(=O)Nc2nnc(C)s2)c1 | -12.1% | -11.3% | -10.1% | 7.08µM* | ? | 7.08µM*
Cc1ccc2cccc(OCC(=O)Nc3cccc(S(=O)(=O)N4CCCC4)c3)c2n1 | 39.8µM* | -18.2% | -27.5% | ? | -17.6 | ?
Cc1nc2nc(NC(=O)CC(C)C)[nH]n2c(=O)c1Cc1ccccc1 | -3.5% | -10.7% | -12.6% | -9.5%[46.1 µM] | 1.2 | 13.7%[46.1 µM]
COC(=O)N1C(=O)[C@@](c2ccccc2)(C2CCCC2)N1C(=O)OC | 20µM* | ? | ? | · | 38.7 | ·
Cc1ccsc1/C=N/Nc1cccc(C(=O)O)c1 | 4.47µM* | -17.9% | -5.3% | ? | 120.8 | ?
CCCN1CCC(=O)N([C@H](CSc2ccccc2)c2ccccc2)CC1 | 62.4% | i | -5.4% | · | -102.1* | ·
C=CCN=c1scc(-c2ccc3c(c2)NC(=O)CO3)n1/N=C(\C)c1ccccn1 | 17.8µM* | ? | ? | ? | -95.0* | ?
COc1ccc(C(=O)Nc2ccc(C)c(S(=O)(=O)N3CCCCCC3)c2)cc1 | 20µM* | ? | ? | ? | -65.4* | ?
SMILES | FMDV inh | Vaccinia mCherry | VACV Venus inh | MARV entry inh | HCMV inh | Lassa entry inh
CCc1nc(N)c(C#N)c(-c2cccnc2)c1C | -5.4% | · | · | 3.2% | -4.0 | 10.0%
CCOc1ccccc1C1NC(=O)NC(C)=C1C(=O)OC1CCCC1C (stereo unspecified) | -23.4% | · | -25.4% | ? | -68.1* | ?
CCN(CC)CCn1c(NS(=O)(=O)c2ccc(C)cc2)nc2ccccc21 | 9.9% | -1.6% | -19.9% | 15.7% | 18.8 | 0.4%
O=c1cccc2n1Cc1cc3ccccc3nc1-2 | 74.8% | -11.7% | -8.6% | 1.4% | 103.1 | ?
C=Nc1ccc(/C=C/c2ccnc3ccccc23)cc1 | · | -22.5% | -25.7% | · | · | ·
Cc1ccc([C@H]2C[C@@H](O)[C@H](n3cc(COC(=O)c4ccccc4)nn3)CN2C(=O)C2CCCCC2)cc1 | -24.0% | i | -24.6% | · | 1.8 | ?
CCOC(=O)c1ccc(-n2c(C)nc3c(cnn3-c3ccc(Cl)cc3)c2=O)cc1 | ? | 22.2% | 16.1% | 2.5%[46.1 µM] | 8.8 | -3.3%[46.1 µM]
O=c1c2c3nc4ccccc4nc3n(-c3ccc4c(c3)OCCO4)c2ncn1C1CCCC1 | ? | -12.9% | -3.3% | ? | -77.4* | ?
CC(=O)OC[C@@]12C(=O)[C@@H](O)[C@@H](C)[C@]3(C[C@@H](c4ccoc4)O[C@@H]3OC(C)=O)[C@H]1CCC[C@]21CO1 | -12.3% | · | · | · | · | ·
CSCC[C@@H](C(=O)NCCCCCCCCCCC(=O)N1CCN(C(=O)OC(C)(C)C)CC1)n1cc(CCO)nn1 | ? | -1.8% | -21.2% | · | 0.1 | ·
Cc1c(Br)cc(C(=O)N2CCCC2)c(C)c1C | 1.0% | · | · | -16.2% | 18.4 | 2.1%
Cc1nc(-c2ccc(S(=O)(=O)N(Cc3ccccc3)C(C)C)cc2)co1 | -19.2% | -12.3% | -8.4% | · | -11.9 | -14.1%[46.1 µM]
COc1ccc(S(=O)(=O)N(CC(=O)NCC2CCCO2)Cc2ccccc2)cc1C (stereo unspecified) | 1.0% | -17.7% | -5.3% | 20.0%[46.1 µM] | -90.2* | ?
CCOc1cc(C(c2c(C)[nH]n(-c3ccccc3)c2=O)c2c(C)[nH]n(-c3ccccc3)c2=O)ccc1O | ? | -18.0% | -13.5% | · | -105.1* | -1.9%[46.1 µM]
COc1ccc2c(c1)[C@H](C=Cc1ccccc1)[C@@H]([C@H](O)CO)O2 | · | · | · | 17.3%[14.2 µM] | · | ·
CCSc1nnc2n(-c3ccc(OC)cc3)c(=O)c3c4c(sc3n12)CCCC4 | -28.9% | -18.7% | -5.4% | 12.1% | -84.6* | -0.4%
O=C(Nc1cccc(Cl)c1)c1csc(C(O)c2cccc(C(F)(F)F)c2)n1 (stereo unspecified) | · | · | · | · | 21.3 | ·
Nc1nonc1-n1nnc(C(=O)N/N=C/c2cccc(O)c2)c1CN1CCCC1 | -11.0% | -17.3% | -21.1% | 3.2%[46.1 µM] | -24.2 | -5.6%[46.1 µM]
CCN1CCN(CCNC(=O)c2ccc3nc(-c4cccc(C)c4)c(-c4cccc(C)c4)nc3c2)CC1 | -18.9% | · | · | · | -108.8* | ·
N#Cc1c(Cl)nsc1NC(=O)c1ccccc1 | -2.4% | · | · | · | -99.9* | ·
C/C(CC(=O)Nc1ccccn1)=N\NC(=O)c1ccc2ccccc2c1 | 33.0% | -19.5% | -6.2% | 16.4% | -3.6 | 2.6%
CC(CC(c1ccccc1)c1ccccc1)NC(C)(C)C (stereo unspecified) | · | · | · | · | -20.2 | ·
CO[C@H]1[C@H](NC(=O)c2ccncc2)c2ccccc2C12CCN(C(=O)c1ccoc1)CC2 | -9.1% | -6.3% | 6.1% | · | · | ·
